{"source": "the supplement of paper PMC11001985", "note": "Unmarked numbers belong to inactive results."}
{"compound": "C#CCNC(=O)CCSSCCC(=O)NCCc1ccc(C=O)c(C=O)c1", "assay": "lysine labeling ratio R10:1 (500 µM / 50 µM probe), SILAC-ABPP in living cells; higher = lower intrinsic lysine reactivity toward the probe, active = 2 or less", "details": "HeLa; probe concentrations 500 vs 50 µM", "method_in_brief": "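With forward and reverse label swaps, light and heavy SILAC HeLa cells, alive and in PBS at room temperature, were exposed to either 500 µM or 50 µM of an alkyne-tagged lysine probe bearing a disulfide link. After mixing, lysates were clicked to biotin-azide, cut with trypsin, pulled down on neutravidin, freed with DTT, alkylated and analysed on a TIMS-TOF Pro by LC-MS/MS. The per-lysine value R is the median over forward and reverse replicates of the filtered median high-probe/low-probe MS1 peptide ratio. It is capped at 20.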"}
{"target": "CKAP4 (lysine site: K388) (UniProt Q07065)", "lysine labeling ratio R10:1": 2.6}
{"target": "PPA1 (lysine site: K176) (UniProt Q15181)", "lysine labeling ratio R10:1": "1.88 (active)"}
{"target": "UniProt Q15149 (lysine site: K1401)", "sequence (Q15149 whole entry)": "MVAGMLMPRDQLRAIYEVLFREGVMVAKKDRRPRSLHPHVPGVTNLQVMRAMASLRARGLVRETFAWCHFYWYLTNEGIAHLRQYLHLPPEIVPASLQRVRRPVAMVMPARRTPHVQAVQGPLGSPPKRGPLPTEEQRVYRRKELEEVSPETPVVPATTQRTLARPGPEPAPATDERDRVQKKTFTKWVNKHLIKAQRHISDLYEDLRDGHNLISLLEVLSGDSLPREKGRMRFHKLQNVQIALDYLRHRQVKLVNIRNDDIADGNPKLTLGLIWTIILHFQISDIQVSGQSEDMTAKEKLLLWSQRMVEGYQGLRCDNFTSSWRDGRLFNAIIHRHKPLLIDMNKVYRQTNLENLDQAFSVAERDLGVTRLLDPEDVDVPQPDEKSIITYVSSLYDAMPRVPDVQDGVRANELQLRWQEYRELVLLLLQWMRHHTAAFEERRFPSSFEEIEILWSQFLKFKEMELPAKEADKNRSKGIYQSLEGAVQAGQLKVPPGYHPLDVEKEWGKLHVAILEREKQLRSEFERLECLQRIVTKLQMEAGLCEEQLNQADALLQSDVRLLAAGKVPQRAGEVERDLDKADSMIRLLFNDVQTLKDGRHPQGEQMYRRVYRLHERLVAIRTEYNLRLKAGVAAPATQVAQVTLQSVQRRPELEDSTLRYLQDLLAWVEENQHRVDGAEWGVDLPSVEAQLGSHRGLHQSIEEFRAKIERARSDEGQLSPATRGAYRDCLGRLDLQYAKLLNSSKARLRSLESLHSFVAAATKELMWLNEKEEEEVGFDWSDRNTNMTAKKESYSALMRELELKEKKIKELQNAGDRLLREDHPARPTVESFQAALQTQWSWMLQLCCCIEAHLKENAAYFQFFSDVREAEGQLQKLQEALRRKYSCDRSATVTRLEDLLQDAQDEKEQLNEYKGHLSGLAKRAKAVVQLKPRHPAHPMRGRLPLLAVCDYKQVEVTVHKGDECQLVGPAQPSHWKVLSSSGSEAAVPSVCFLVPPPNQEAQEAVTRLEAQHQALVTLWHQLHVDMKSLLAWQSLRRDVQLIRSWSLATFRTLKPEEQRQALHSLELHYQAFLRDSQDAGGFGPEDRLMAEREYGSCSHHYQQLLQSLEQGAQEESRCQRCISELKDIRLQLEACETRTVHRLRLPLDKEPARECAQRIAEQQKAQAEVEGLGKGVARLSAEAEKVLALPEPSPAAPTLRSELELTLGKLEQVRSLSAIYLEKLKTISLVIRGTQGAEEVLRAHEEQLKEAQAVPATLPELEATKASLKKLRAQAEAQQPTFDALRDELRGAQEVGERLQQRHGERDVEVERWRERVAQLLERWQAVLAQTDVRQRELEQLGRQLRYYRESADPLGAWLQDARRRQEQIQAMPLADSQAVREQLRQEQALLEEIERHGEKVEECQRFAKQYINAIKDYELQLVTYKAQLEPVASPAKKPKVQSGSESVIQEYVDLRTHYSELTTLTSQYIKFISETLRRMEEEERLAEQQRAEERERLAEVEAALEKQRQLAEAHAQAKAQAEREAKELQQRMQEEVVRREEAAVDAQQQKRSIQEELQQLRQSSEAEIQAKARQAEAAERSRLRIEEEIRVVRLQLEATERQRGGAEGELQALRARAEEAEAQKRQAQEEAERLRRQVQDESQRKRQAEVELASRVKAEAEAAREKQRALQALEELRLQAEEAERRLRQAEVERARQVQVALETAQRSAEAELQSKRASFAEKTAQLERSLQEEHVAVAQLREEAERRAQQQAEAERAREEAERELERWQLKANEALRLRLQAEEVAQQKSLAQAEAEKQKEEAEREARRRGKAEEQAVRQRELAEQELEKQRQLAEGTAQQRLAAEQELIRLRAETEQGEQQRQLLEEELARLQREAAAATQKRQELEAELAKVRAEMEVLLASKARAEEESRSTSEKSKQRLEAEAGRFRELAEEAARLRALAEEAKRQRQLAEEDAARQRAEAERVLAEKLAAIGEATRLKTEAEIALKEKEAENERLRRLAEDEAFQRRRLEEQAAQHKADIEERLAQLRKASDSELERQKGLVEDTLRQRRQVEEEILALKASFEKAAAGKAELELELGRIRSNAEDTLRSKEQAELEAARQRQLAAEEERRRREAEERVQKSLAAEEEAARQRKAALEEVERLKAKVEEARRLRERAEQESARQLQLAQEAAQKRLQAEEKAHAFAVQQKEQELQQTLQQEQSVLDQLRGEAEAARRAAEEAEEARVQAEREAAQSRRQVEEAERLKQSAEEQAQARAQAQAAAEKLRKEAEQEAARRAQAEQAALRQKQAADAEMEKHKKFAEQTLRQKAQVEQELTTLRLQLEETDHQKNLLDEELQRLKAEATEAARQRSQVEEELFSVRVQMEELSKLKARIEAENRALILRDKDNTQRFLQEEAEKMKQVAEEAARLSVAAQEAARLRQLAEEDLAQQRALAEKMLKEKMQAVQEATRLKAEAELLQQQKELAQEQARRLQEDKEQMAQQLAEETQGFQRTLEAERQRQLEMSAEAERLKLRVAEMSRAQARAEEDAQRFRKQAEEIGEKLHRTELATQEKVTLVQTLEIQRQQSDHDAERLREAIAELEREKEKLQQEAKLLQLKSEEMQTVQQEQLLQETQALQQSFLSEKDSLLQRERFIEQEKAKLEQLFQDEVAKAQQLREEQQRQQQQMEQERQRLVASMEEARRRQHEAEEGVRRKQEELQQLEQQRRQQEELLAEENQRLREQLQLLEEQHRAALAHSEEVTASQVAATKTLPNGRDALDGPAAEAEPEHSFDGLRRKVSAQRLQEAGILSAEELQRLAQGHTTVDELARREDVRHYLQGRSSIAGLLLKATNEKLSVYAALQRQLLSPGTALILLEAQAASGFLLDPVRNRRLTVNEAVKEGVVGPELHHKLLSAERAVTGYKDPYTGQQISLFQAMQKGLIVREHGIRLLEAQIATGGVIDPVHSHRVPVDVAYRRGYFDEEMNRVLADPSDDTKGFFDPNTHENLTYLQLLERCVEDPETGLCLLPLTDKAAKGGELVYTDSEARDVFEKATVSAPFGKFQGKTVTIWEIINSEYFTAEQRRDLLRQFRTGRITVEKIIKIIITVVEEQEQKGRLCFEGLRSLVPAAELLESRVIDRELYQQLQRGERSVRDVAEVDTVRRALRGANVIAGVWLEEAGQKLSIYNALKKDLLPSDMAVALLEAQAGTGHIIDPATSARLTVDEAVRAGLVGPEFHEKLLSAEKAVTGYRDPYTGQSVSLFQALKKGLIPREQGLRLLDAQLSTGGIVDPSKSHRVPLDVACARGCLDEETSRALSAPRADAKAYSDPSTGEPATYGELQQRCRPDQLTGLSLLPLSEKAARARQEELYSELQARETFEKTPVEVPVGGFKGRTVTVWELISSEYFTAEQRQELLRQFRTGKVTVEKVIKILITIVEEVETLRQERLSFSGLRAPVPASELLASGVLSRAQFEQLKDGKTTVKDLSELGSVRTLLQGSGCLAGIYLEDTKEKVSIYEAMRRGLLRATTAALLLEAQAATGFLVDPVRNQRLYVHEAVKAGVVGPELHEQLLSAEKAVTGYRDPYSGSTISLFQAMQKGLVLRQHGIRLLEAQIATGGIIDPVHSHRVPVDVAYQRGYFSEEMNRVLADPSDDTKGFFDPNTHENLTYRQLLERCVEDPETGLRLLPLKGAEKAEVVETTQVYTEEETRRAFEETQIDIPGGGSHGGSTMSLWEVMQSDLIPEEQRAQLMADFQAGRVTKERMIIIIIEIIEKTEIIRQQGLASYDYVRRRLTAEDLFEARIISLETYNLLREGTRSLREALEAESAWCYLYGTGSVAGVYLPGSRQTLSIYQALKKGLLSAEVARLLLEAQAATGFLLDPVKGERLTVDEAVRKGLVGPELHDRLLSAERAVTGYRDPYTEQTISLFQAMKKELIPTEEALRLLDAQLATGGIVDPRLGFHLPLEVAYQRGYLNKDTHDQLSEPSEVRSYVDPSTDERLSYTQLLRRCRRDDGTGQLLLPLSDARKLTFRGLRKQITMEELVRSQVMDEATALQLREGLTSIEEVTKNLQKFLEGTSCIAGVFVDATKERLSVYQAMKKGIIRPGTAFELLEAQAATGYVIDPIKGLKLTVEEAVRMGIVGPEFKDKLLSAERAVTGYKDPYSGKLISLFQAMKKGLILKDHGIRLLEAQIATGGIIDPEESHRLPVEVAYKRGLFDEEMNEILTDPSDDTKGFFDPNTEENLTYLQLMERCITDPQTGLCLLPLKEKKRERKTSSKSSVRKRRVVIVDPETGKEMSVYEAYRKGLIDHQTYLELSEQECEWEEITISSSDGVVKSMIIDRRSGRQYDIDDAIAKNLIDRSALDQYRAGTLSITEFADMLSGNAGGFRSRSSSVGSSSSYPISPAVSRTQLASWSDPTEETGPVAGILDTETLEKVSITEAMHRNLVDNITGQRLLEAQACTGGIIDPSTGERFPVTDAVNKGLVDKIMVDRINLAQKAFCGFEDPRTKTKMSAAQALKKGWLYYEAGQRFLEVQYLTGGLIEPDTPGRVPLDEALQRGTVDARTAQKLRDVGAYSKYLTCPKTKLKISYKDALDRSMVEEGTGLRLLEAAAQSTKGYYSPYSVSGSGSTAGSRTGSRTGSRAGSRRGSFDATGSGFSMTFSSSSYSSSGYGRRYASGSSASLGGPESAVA", "lysine labeling ratio R10:1": 3.7}
{"target": "HNRNPU (lysine site: K352) (UniProt Q00839)", "lysine labeling ratio R10:1": 2.95}
{"target": "FLNA (lysine site: K578) (UniProt P21333)", "lysine labeling ratio R10:1": "1.25 (active)"}
{"target": "IGF1R (lysine site: K667) (UniProt P08069)", "lysine labeling ratio R10:1": "1.28 (active)"}
{"target": "UniProt P14618 (lysine site: K247)", "lysine labeling ratio R10:1": 3}
{"target": "TCP1 (lysine site: K272) (UniProt P17987)", "lysine labeling ratio R10:1": 2.44}
{"target": "DNAJC9 (lysine site: K198) (UniProt Q8WXX5)", "lysine labeling ratio R10:1": 2.94}
{"target": "DSTN (lysine site: K132) (UniProt P60981)", "lysine labeling ratio R10:1": "1.32 (active)"}
{"target": "VAPA (lysine site: K211) (UniProt Q9P0L0)", "sequence (Q9P0L0 whole entry)": "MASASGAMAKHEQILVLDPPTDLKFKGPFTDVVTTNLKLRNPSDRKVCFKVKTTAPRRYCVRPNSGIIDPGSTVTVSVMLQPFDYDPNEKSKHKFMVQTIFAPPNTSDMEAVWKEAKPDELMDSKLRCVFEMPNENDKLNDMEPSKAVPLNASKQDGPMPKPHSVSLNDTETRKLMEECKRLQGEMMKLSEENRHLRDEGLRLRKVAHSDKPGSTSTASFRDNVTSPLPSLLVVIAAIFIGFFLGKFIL", "lysine labeling ratio R10:1": 4.3}
{"target": "UniProt Q6NZI2 (lysine site: K137)", "lysine labeling ratio R10:1": 3.08}
{"target": "ITGA5 (lysine site: K965) (UniProt P08648)", "lysine labeling ratio R10:1": "0.705 (active)"}
{"target": "HDGF (lysine site: K197) (UniProt P51858)", "sequence (P51858 whole entry)": "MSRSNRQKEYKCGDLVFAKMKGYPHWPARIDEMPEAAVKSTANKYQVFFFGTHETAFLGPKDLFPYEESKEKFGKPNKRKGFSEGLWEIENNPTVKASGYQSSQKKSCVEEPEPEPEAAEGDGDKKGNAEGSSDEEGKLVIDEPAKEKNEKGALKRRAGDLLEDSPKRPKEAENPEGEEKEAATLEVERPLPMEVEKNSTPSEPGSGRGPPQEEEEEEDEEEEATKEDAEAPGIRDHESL", "lysine labeling ratio R10:1": 2.54}
{"target": "UniProt P62491 (lysine site: K179)", "lysine labeling ratio R10:1": 2.31}
{"target": "SLC39A6 (lysine site: K164) (UniProt Q13433)", "lysine labeling ratio R10:1": 7.08}
{"target": "GPRC5A (lysine site: K16) (UniProt Q8NFJ5)", "lysine labeling ratio R10:1": 6.52}
{"target": "TMEM109 (lysine site: K215) (UniProt Q9BVC6)", "lysine labeling ratio R10:1": 3.67}
{"target": "UniProt Q15149 (lysine site: K1833)", "lysine labeling ratio R10:1": 2.22}
{"target": "FLOT1 (lysine site: K184) (UniProt O75955)", "lysine labeling ratio R10:1": "1.83 (active)"}
{"target": "CD55 (lysine site: K161) (UniProt P08174)", "lysine labeling ratio R10:1": "0.828 (active)"}
{"target": "GALNT2 (lysine site: K509) (UniProt Q10471)", "lysine labeling ratio R10:1": 3.5}
{"target": "ITGA6 (lysine site: K680) (UniProt P23229)", "lysine labeling ratio R10:1": 2.82}
